The values below come from PubChem BioAssay.

Test [1] is described as follows: optical density shifts of acrAB sulA E. coli – strain DRC41, OD650, 48 h, E. coli filamentation inducer project, primary screen (AID 1152).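 Also: E. coli MC1000 strain DRC41 lacking acrAB efflux pump and sulA.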 The following applies: higher = more signal, called active from +8 up or from −8 down.
A short description of test [2]: probe aLefty1 binding on compound microarray – biochemical, small-molecule microarray, 635/667 nm fluorescence, primary screen (AID 1153).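 Also: score merges spot fluorescence with signal-to-noise ratio from the scanned slide images.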 The following applies: higher = more signal.
A short description of test [3]: plasmodial surface anion channel blockers, osmotic lysis – cell-based, P. falciparum Indochina, OD700, 1 h, primary screen (AID 1154). The following applies: P. falciparum Indochina infected RBC osmotic lysis, higher = more signal, called active from +8 up or from −8 down.
Test [4] in a line: plasmodial surface anion channel blockers, osmotic lysis – cell-based, P. falciparum Indochina, OD700, 2 h, primary screen (AID 1155).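 Also: lysis reports solute entry through the parasite surface anion channel PSAC.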 As to conditions: P. falciparum Indochina infected erythrocytes, higher = more signal, called active from +8 up or from −8 down.
The nature of test [5]: changes in parasitized red cell lysis, either direction – P. falciparum Indochina, OD700, 3 h, PSAC antagonist project, primary screen (AID 1156). The following applies: P. falciparum-infected erythrocytes, osmotic lysis, higher = more signal, called active from +8 up or from −8 down.
Test [6] can be described thus: plasmodial surface anion channel blockers, osmotic lysis – cell-based, P. falciparum Indochina, OD700, 18 h, primary screen (AID 1157). As to conditions: P. falciparum Indochina infected erythrocytes, osmotic lysis OD700, 18 h; higher = more signal, called active from +8 up or from −8 down.
A short description of test [7]: S6 kinase pathway phospho-S6 level changes – cell-based, A549, cytoblot, luminescence, serum-stimulated, primary screen (AID 1158).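 Also: serum-stimulated A549 lung adenocarcinoma cells; signal is phosphorylated S6 detected by cytoblot immunostaining with HRP secondary.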 As to conditions: 5 h, higher = more signal.
Test [8] deals with NADPH oxidase 2 (Homo sapiens) (UniProt P04839). Put plainly: compounds shifting NOX2 Amplex Red fluorescence – cell-based, HEK293-NOX2, PMA-stimulated, NOX inhibitor project, primary screen (AID 1159). Also: test concentration not given here. The following applies: 45 min, higher = more signal, called active from +8 up or from −8 down.
Test [9] addresses NADPH oxidase 4 (Homo sapiens) (UniProt Q9NPH5). As to the kind of experiment: compounds shifting NOX4 Amplex Red fluorescence – cell-based, HEK293-NOX4, tetracycline-induced, NOX inhibitor project, primary screen (AID 1160). The following applies: HEK293-NOX4, Amplex Red H2O2 fluorescence, 45 min; higher = more signal, called active from +8 up or from −8 down.
The target of test [10] is NADPH oxidase 5 (Homo sapiens) (UniProt Q96PH1). Put plainly: compounds shifting NOX5 Amplex Red fluorescence – cell-based, HEK293-NOX5, NOX inhibitor project, primary screen (AID 1161). As to conditions: HEK293-NOX5, ionomycin, 45 min, higher = more signal.
Test [11] can be described thus: compound effects on lung adenocarcinoma cell viability – A549, calcein-AM fluorescence, 48 h, basal, profiling panel (AID 1162). Also: test concentration not given here. The following applies: higher = more signal.
A short description of test [12]: compound effects on differentiated 3T3-L1 adipocyte viability – cell-based, 3T3-L1 adipocytes, calcein-AM fluorescence, 48 h, basal, profiling panel (AID 1163). Also: test concentration not given here. The following applies: 3T3-L1 adipocytes viability, higher = more signal.
Test [13] can be described thus: compound effects on hepatocellular carcinoma cell viability – HepG2, calcein-AM fluorescence, 48 h, basal, profiling panel (AID 1164). Also: test concentration not given here. As to conditions: higher = more signal.
Test [14] can be described thus: compound effects on multiple myeloma cell viability – MM1S, calcein-AM fluorescence, 48 h, basal, profiling panel (AID 1165).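 Also: viability of MM1S multiple myeloma cells under basal unstimulated conditions; test concentration not given here.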 The following applies: higher = more signal.
A short description of test [15]: calcein-AM signal in unstimulated myeloma cells – cell-based, calcein-AM fluorescence, 48 h, PK04 Diversity Set, profiling panel (AID 1166).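 Also: cells grown under basal conditions without added stimulus; test concentration not given here.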 The following applies: RPMI8226 myeloma viability, higher = more signal.
The nature of test [16]: JC-1 mitochondrial signal, unstimulated HepG2 cells – cell-based, JC-1 fluorescence, 24 h, 100 nL compound, profiling panel (AID 1167). Also: test concentration not given here. The following applies: HepG2 mitochondrial potential, higher = more signal.
A short description of test [17]: JC-1 mitochondrial signal, unstimulated adipocytes – cell-based, JC-1 fluorescence, 3T3-L1 adipocytes, 24 h, 100 nL compound, profiling panel (AID 1168). Also: test concentration not given here. The following applies: JC-1 mitochondrial fluorescence, higher = more signal, called active from +8 up or from −8 down.
A short description of test [18]: JC-1 mitochondrial signal, unstimulated myeloma cells – cell-based, JC-1 fluorescence, RPMI8226, 24 h, 100 nL compound, profiling panel (AID 1169). Also: test concentration not given here. The following applies: JC-1 mitochondrial potential fluorescence, higher = more signal.
A short description of test [19]: JC-1 mitochondrial signal, unstimulated MM1S myeloma – cell-based, JC-1 fluorescence, 24 h, 100 nL compound, profiling panel (AID 1170). Also: test concentration not given here. As to conditions: MM1S mitochondrial potential, higher = more signal.
Test [20] in a line: resazurin metabolic signal in A549 cells – cell-based, resazurin fluorescence, 24 h, PK04 Diversity Set, profiling panel (AID 1171). Also: test concentration not given here. The following applies: A549 viability, higher = more signal, called active from +8 up or from −8 down. On the technique in general: Alamar Blue is a resazurin reagent that responds to reducing activity.

SMILES strings stand for the structures. Calls of active or inactive are those of the source.

Sequence of NADPH oxidase 4 (Homo sapiens) (Q9NPH5 whole entry, looked up): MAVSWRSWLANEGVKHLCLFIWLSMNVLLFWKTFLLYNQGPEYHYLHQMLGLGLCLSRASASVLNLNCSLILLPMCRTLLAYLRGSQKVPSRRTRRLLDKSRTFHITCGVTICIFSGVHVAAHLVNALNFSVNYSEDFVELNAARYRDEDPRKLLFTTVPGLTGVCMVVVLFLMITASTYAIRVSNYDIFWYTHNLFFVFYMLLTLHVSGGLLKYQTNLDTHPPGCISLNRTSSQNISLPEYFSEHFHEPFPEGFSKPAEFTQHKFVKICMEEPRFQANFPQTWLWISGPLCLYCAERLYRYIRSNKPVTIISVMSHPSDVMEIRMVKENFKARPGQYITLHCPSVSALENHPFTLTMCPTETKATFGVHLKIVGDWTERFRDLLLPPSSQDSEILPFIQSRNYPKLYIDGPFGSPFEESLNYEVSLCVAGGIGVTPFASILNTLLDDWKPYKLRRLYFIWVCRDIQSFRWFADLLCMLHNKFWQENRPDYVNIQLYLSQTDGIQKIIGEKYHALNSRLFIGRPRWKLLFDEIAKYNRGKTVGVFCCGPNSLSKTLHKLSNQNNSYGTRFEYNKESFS
Sequence of NADPH oxidase 5 (Homo sapiens) (Q96PH1 whole entry, looked up): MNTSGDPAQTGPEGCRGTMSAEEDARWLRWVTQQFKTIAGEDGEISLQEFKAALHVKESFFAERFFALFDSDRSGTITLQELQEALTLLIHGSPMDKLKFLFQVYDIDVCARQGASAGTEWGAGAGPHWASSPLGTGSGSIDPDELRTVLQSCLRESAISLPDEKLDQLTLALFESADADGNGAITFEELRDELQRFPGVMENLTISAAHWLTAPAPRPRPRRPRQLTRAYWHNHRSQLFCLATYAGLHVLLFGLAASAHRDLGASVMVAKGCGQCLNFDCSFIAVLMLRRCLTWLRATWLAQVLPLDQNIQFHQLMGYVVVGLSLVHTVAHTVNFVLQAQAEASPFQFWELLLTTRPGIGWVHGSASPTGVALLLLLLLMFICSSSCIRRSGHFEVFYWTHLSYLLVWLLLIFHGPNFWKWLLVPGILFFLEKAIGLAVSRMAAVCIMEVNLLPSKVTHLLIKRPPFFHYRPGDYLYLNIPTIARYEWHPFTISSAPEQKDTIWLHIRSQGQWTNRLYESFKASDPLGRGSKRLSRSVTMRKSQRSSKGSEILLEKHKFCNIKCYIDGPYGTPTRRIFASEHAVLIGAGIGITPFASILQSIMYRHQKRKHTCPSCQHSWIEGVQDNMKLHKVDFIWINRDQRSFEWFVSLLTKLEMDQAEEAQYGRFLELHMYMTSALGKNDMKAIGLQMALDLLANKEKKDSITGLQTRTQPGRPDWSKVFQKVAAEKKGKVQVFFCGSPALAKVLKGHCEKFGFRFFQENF
Sequence of NADPH oxidase 2 (Homo sapiens) (P04839 whole entry, looked up): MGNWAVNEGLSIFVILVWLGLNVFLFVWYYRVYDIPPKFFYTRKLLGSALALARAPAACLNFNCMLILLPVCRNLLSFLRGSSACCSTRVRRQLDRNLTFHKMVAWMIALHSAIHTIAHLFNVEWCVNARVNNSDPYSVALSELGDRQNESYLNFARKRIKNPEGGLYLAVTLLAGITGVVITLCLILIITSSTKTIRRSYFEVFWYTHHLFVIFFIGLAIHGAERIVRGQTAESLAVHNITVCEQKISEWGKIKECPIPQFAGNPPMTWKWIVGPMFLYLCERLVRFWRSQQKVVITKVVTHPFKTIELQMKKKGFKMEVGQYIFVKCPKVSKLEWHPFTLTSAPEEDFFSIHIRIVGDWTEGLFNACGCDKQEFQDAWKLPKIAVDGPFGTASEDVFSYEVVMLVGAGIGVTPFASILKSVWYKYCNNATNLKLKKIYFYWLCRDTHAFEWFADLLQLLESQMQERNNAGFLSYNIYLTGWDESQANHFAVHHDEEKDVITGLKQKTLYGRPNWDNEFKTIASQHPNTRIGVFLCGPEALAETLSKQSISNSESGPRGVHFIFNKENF

Regarding `CCOC(=O)[C@H](Cc1ccccc1)NC(=O)CCC1CC(OC(=O)NCc2ccc3c(c2)OCO3)CC2(CCCC(COC(=O)NCCc3ccccc3OC)O2)O1` (stereo not given in full), the z-score in [1] was -0.567 (inactive); in test [3], 1.3 (inactive); in test [4] it was 0.627 (inactive); in test [5], -0.451 (inactive); in [6], 0.222 (inactive); in [7], -0.254. Besides, the z-score in [8] was 0.799 (inactive); in test [9], -1.05 (inactive); in [10] it was 1.28; in test [11] it was -1.24; in test [12], -0.399; in test [13], -0.519. The z-score in [14] was -0.271; in [15] it was -0.502; in test [16], -0.778; in test [17], -0.877 (inactive); in test [18] it was 0.444; in test [19], 0.00939. In addition, the z-score in [20] was 0.124 (inactive). Besides, in test [2], the composite z-score was -0.0547.
On to `COC(=O)[C@H](C)NC(=O)CCC1CC(OC(=O)NCc2ccc3c(c2)OCO3)CC2(CCCC(COC(=O)NCC3CCCCC3)O2)O1` (stereo not given in full), for which the z-score is -0.23 (inactive) in test [1]; 0.858 (inactive) in test [3]; -0.53 (inactive) in [4]; -0.508 (inactive) in [5]; -0.167 (inactive) in test [6]; 0.224 in test [7]. The z-score in test [8] is -0.373 (inactive); in test [9], 0.62 (inactive); in [10], -0.651; in [11] it was -0.374; in test [12] it was -0.335; in test [13], -0.653. Besides, the z-score was -3.22 in [14]; -0.103 in test [15]; -0.283 in test [16]; -0.183 (inactive) in test [17]; 0.34 in test [18]; -0.0549 in test [19]. The z-score in test [20] is 0.619 (inactive). In test [2], this compound came in with a composite z-score of -0.0984.
As to `COc1cccc([C@H]2Oc3ccc(OC)cc3C(=NOC[C@@H](C)[C@H](OCc3ccccc3)C(C)C)[C@@H]2O)c1`, the z-score is -1.25 (inactive) in test [1]; 2.57 (inactive) in test [3]; 0.947 (inactive) in [4]; 0.0083 (inactive) in test [5]; 0.612 (inactive) in test [6]; -0.891 in test [7]. The z-score is -0.364 (inactive) in [8]; -2.1 (inactive) in [9]; -1.97 in test [10]; -0.956 in test [11]; 0.488 in test [12]; -0.744 in [13]. The z-score in test [14] is -0.596; in test [15], -2.12; in test [16] it was -3.51; in [17] it was -0.65 (inactive); in test [18] it was -0.188; in test [19], 0.748. In addition, in test [20], the z-score was 0.385 (inactive). This compound also showed a composite z-score in test [2] of -0.0428.
`C[C@@H]1C=CCC(=O)OC[C@H]2O[C@@H](C=C[C@@H]2O)[C@H](C)C=CCC(=O)OC1`: the z-score is 0.625 (inactive) in test [1]; 0.119 (inactive) in test [3]; -1.48 (inactive) in test [4]; -0.71 (inactive) in [5]; -2.02 (inactive) in [6]; 1.61 in test [7]. The z-score in test [8] was -0.601 (inactive); in test [9], 0.346 (inactive); in [10], 0.58; in test [11], 0.164; in test [12], -0.0309; in [13], 1.37. Moreover, the z-score in [14] is 0.35; in test [15], 0.72; in [16] it was 0.909; in [17] it was 1.27 (inactive); in [18], -0.0914; in test [19], 1.21. For the same compound, in test [20], the z-score was -0.976 (inactive). This compound also displayed a composite z-score in test [2] of -0.106.
Consider `CC(C)=NO[C@H](C)c1cn([C@H](CO)Cc2ccccc2)nn1`, for which the z-score in [1] was -2.06 (inactive); in test [3], 0.29 (inactive); in test [4], 0.0191 (inactive); in test [5] it was -0.188 (inactive); in test [6], 0.269 (inactive); in test [7], 0.225. Further, the z-score was 0.849 (inactive) in [8]; -0.311 (inactive) in test [9]; -0.281 in [10]; 0.373 in test [11]; 0.232 in [12]; -0.121 in test [13]. In addition, the z-score in test [14] was -0.0735; in [15], -0.33; in test [16], -0.312; in test [17] it was -0.41 (inactive); in test [18] it was 0.155; in [19], 1.11. Besides, the z-score in test [20] is 0.268 (inactive). This compound also registered a composite z-score in test [2] of -0.142.
